Assay [1] can be described thus: inhibitors of TNFa-induced NFkB p65 translocation, primary screen, imaging, HUVEC, MLSMR starter and 10KST1 sets (AID 438;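 active = inhibition above 20% together with a positive visual image hit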;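 note: compound added about 3h40 before a 20 min TNFalpha stimulation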;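 for inhibition: signal is the nuclear over cytoplasmic p65 intensity ratio per well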). Particulars: HUVEC TNFa-induced p65 nuclear translocation; cell count: measured here: nuclei count (cytotoxicity indicator), at 2.08 µM; inhibition: at 2 µM, stronger effect = higher value, 0% TNFa-plus-vehicle, 100% no-TNFa wells.
The nature of assay [2]: reduction of polyQ htt aggregates in cells – imaging, exon1htt(103Q)mCFP cells, high-content imaging, primary screen (AID 483;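 active = visual image review flags a hit and inhibition of aggregation exceeds 20%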;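 note: compound exposure lasted 3 days before fixation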;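 for nuclei count: percent of the per-plate median nuclei count of sample wells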). Particulars: exon1htt(103Q)mCFP cell line, aggregate imaging, at 2 µM; inhibition of aggregation: stronger effect = higher value; nuclei count: measured here: cell count, toxicity.
Assay [3] in a line: endothelial E-selectin expression blockers – imaging, HUVEC, immunofluorescence, MLSMR starter and 10KST1 sets, primary screen (AID 487;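 active = visually confirmed hit in the image check and inhibition above 20%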;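 for inhibition: signal is fraction of cell area covered by stained E-selectin grains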;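 for nuclei count: 100% = median nuclei count of all wells on the same plate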). Particulars: HUVEC TNFalpha-induced E-selectin immunofluorescence imaging, at 2 µM; inhibition: stronger effect = higher value; nuclei count: measured here: cell number, toxicity.
Assay [4] has as its target Voltage-gated potassium channel subunit beta-2 (Rattus norvegicus) (UniProt P62483). The assay can be described thus: inhibitors of rat Kvbeta2 reductase activity – biochemical, NADPH fluorescence, primary screen (AID 622;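 active = fluorescence slope higher than the sample average by over 3 SD, cut at about -0.22 in these data, passing the limit was not always enough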;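 note: slope of raw intensity against log time taken from 70 to 1610 s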). Particulars: recombinant KvBeta, 4-cyanobenzaldehyde reduction, at 10 µM, stronger effect = higher value.
Assay [5] shares this target. The assay can be described thus: enhancers of rat Kvbeta2 NADPH turnover – biochemical, NADPH fluorescence, primary screen (AID 623;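 active = NADPH fluorescence slope more negative than the mean of all samples by about 3 SD, 99.7% confidence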;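 note: fluorescence intensity change per second fitted from 20 to 320 s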). Particulars: Recombinant KvBeta, NADPH fluorescence decrease slope, 10 min; at 10 µM; stronger effect = lower value.
Assay [6] deals with Alpha-2C adrenergic receptor (Homo sapiens) (UniProt P18825). The assay can be described thus: compounds altering alpha2C-coupled GIRK flux – cell-based, HEK293 alpha2C/GIRK1/2, thallium flux, primary screen (AID 624;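 active = fluorescence slope after compound addition differing from the mean of all screened samples at 99.7% confidence, in either direction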;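 note: slope of fluorescence ratio to pre-addition baseline per second over 15 to 24 s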). To be noted: thallium flux BTC fluorescence, at 10 µM, actives lie on both sides.
Sequence of Alpha-2C adrenergic receptor (Homo sapiens) (P18825 whole entry, looked up): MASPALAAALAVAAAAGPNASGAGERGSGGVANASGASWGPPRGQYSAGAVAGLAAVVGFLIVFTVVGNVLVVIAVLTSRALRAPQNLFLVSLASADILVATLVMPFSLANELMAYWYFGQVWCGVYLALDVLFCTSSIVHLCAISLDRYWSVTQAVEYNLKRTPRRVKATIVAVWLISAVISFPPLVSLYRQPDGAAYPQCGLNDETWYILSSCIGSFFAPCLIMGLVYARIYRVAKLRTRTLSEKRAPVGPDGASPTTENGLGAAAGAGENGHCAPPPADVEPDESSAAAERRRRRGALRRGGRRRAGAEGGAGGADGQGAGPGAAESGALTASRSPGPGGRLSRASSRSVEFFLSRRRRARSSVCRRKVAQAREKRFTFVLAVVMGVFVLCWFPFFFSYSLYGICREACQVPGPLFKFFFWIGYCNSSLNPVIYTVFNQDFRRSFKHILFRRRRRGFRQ
A short description of assay [7]: blockers of RIG-like receptor reporter activation – cell-based, Sendai virus stimulus, luciferase, 10K MLSCN set, TLR/RLR signaling modifier project, primary screen (AID 602276).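 Note: firefly luciferase from ISG56 promoter only with Renilla not read in this screen; 0% = Sendai virus plus DMSO and 100% = medium plus DMSO without virus.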 Particulars: HEK293 RL24 IRF3 luciferase reporter, at 10 µM, stronger effect = higher value. (A reporter such as luciferase makes a cellular process visible.)
A short description of assay [8]: TLR3 IRF3 reporter activation blockers – cell-based, poly I:C stimulus, luciferase, 10K MLSCN set, primary screen (AID 602277;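 active = inhibition of the reporter signal at or above 50%; inactive = inhibition below 50%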). To be noted: HEK293-TLR3 RL24 IRF3 luciferase reporter, at 10 µM, stronger effect = higher value.

The source made the active and inactive calls.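 Rule for the calls, unless noted: active = inhibition at or above 50% at 10 µM; inactive = inhibition below 50%.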

In general, inhibition refers to the relative decrease from the control value, in per cent.

Sequence of Voltage-gated potassium channel subunit beta-2 (Rattus norvegicus) (P62483 whole entry, looked up): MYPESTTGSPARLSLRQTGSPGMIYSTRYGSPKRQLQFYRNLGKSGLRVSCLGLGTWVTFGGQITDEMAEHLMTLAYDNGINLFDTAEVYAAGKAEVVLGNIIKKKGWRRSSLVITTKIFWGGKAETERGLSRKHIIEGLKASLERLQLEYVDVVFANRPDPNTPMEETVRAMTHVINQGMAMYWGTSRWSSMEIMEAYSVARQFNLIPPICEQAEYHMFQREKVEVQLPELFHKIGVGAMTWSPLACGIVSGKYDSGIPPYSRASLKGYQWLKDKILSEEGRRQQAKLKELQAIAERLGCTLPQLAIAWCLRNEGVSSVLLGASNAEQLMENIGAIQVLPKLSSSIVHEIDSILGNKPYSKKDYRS

As for `COc1cc(C)c(N)cc1C(C)C`, in assay [1], the cell count was found to be 422. The inhibition was -5.6% (inactive) in assay [1], -41.7% (inactive) in assay [3], 12.9% (inactive) in assay [7] and 18.3% (inactive) in assay [8]. Moreover, the inhibition of aggregation in assay [2] is 5.2% (inactive). Also, the nuclei count in assay [2] is 81.4%; in assay [3], 110%. Also, in assay [4], the fluorescence slope is -0.589 (inactive). The NADPH fluorescence slope in assay [5] is -1.8e-05 (inactive). For the same compound, in assay [6], the slope was 0.00295 (inactive).

Turning to `Cc1cccc(NC(=O)CSc2nnc(-c3ccccc3C)o2)c1`, the cell count in assay [1] stood at 414. The values for the inhibition in assay [1], in assay [7] and in assay [8] were 0.8% (inactive), -55.2% (inactive) and -86.9% (inactive), respectively. Also, the inhibition of aggregation in assay [2] was -0.2% (inactive). The nuclei count in assay [2] is 92%; in assay [3], 116%. In assay [4], the fluorescence slope was -0.32 (inactive). In addition, the NADPH fluorescence slope in assay [5] is -4.9e-05 (inactive). In assay [6], the slope is 0.00441 (inactive).

On to `O=C(OCC(=O)N1CCCC1)c1ccccc1OCc1ccccc1`, for which the cell count in assay [1] came out at 576. The inhibition in assay [1] is -10.8% (inactive); in assay [3], -42.5% (inactive); in assay [7], -11.3% (inactive); in assay [8], 6.16% (inactive). The inhibition of aggregation in assay [2] is -9.8% (inactive). For the same compound, the nuclei count in assay [2] came to 95.3%; in assay [3], 123%. Also, the fluorescence slope in assay [4] is -0.505 (inactive). Further, the NADPH fluorescence slope in assay [5] was -3.9e-05 (inactive). Also, the slope in assay [6] was 0.00498 (inactive).

For the compound `CCOc1ccccc1C(=O)N1CCN(c2cccc(Cl)c2)CC1`, the cell count in assay [1] was determined as 460. Also, the inhibition in assay [1] is 24.4% (active); in assay [3], -294% (inactive); in assay [7], 9.54% (inactive); in assay [8], 87.8% (active). Moreover, in assay [2], the inhibition of aggregation was -20.9% (inactive). Also, the nuclei count in assay [2] is 4%; in assay [3] it was 104%. For the same compound, the fluorescence slope in assay [4] is -0.614 (inactive). Moreover, the NADPH fluorescence slope in assay [5] is -5.4e-05 (inactive). Moreover, the slope in assay [6] was 0.00344 (inactive).

For `CCn1cc(C2=NCC(C)O2)c2ccccc21` (stereo not drawn), the cell count in assay [1] is 487. Further, the inhibition in assay [1] is 5% (inactive); in assay [3], -128% (inactive); in assay [7] it was 12.7% (inactive); in assay [8], 25.5% (inactive). Besides, the inhibition of aggregation in assay [2] is -14% (inactive). In addition, the nuclei count in assay [2] was 83.2%; in assay [3], 102%. In assay [4], the fluorescence slope was -0.595 (inactive). In addition, the NADPH fluorescence slope in assay [5] is -9.7e-06 (inactive). Besides, the slope in assay [6] is 0.00619 (inactive).

Consider `O=C(NCc1ccco1)c1cc2cc3ccc(Cl)cc3nc2o1`, for which the cell count in assay [1] came out at 198. The inhibition was -4.9% (inactive) in assay [1], -23.3% (inactive) in assay [3], -5.73% (inactive) in assay [7] and -43.3% (inactive) in assay [8]. In addition, in assay [2], the inhibition of aggregation is 12.7% (inactive). Besides, the values for the nuclei count in assay [2] and in assay [3] were 105% and 118%, respectively. Besides, in assay [4], the fluorescence slope is -0.489 (inactive). In addition, in assay [5], the NADPH fluorescence slope is -3.4e-05 (inactive). Also, the slope in assay [6] was 0.00854 (inactive).

For the compound `C=CCn1c(COc2ccc(Cl)cc2)nnc1SCC(=O)N1CC(=O)Nc2ccccc21`, the cell count in assay [1] worked out at 315. For the same compound, the inhibition is 1.9% (inactive) in assay [1], -6.5% (inactive) in assay [3], 3.41% (inactive) in assay [7] and 4.64% (inactive) in assay [8]. Besides, in assay [2], the inhibition of aggregation was -0.9% (inactive). In addition, the figures for the nuclei count in assay [2] and in assay [3] were 104% and 110%, respectively. In addition, the fluorescence slope in assay [4] is -0.425 (inactive). For the same compound, the NADPH fluorescence slope in assay [5] is -2.1e-05 (inactive). Further, in assay [6], the slope is 0.00537 (inactive).

For `CCc1ccc(N(CC(=O)NC2CCCC2)S(=O)(=O)c2c(C)noc2C)cc1`, the cell count in assay [1] is 720. Besides, the inhibition is -0.8% (inactive) in assay [1], -48.7% (inactive) in assay [3], 4.77% (inactive) in assay [7] and 37.7% (inactive) in assay [8]. Also, in assay [2], the inhibition of aggregation is -6% (inactive). Moreover, the results for the nuclei count in assay [2] and in assay [3] were 97.9% and 102%, respectively. For the same compound, the fluorescence slope in assay [4] is -0.569 (inactive). The NADPH fluorescence slope in assay [5] was -4.6e-05 (inactive). The slope in assay [6] was 0.00649 (inactive).

Regarding `COc1ccc(-c2nc(CSCC(=O)N3CCc4ccccc4C3)c(C)o2)cc1OC`, the cell count in assay [1] came to 643. Moreover, the inhibition in assay [1] was 6.9% (inactive); in assay [3], 5.9% (inactive); in assay [7] it was 8.21% (inactive); in assay [8], 12.7% (inactive). In addition, the inhibition of aggregation in assay [2] is -5.2% (inactive). The nuclei count was found to be 101% in assay [2] and 116% in assay [3]. Besides, the fluorescence slope in assay [4] was -0.603 (inactive). Besides, the NADPH fluorescence slope in assay [5] is -1.8e-06 (inactive). Besides, the slope in assay [6] is 0.00589 (inactive).

As to `COc1ccc(Oc2nc(Oc3ccc(OC)cc3)nc(Oc3ccc(OC)cc3)n2)cc1`, the cell count in assay [1] was found to be 320. In addition, the inhibition in assay [1] is -5.1% (inactive); in assay [3] it was -4.6% (inactive); in assay [7], 3.19% (inactive); in assay [8] it was 11.5% (inactive). For the same compound, in assay [2], the inhibition of aggregation was -10.7% (inactive). Further, the nuclei count in assay [2] turned out to be 109%; in assay [3], 106%. For the same compound, in assay [4], the fluorescence slope was -0.536 (inactive). The NADPH fluorescence slope in assay [5] is -1.9e-06 (inactive). Besides, the slope in assay [6] was 0.00755 (inactive).

With `CCN1C(=O)c2ccccc2S(=O)(=O)c2ccc(C(=O)NCc3cccnc3)cc21`, the cell count in assay [1] is 804. For the same compound, the inhibition in assay [1] is -6.4% (inactive); in assay [3] it was -50.1% (inactive); in assay [7], -13.6% (inactive); in assay [8], 1.79% (inactive). Further, the inhibition of aggregation in assay [2] was -35.7% (inactive). Further, the nuclei count in assay [2] is 107%; in assay [3], 129%. The fluorescence slope in assay [4] is -0.569 (inactive). Besides, in assay [5], the NADPH fluorescence slope was -4.8e-05 (inactive). Also, in assay [6], the slope is 0.00634 (inactive).

In the case of `COc1ccccc1N1C(=O)CCC1(C#N)c1ccccc1` (stereo not drawn), the cell count in assay [1] is 567. Besides, the inhibition in assay [1] was 6.9% (inactive); in assay [3], -30.3% (inactive); in assay [7], -5.14% (inactive); in assay [8], 9.48% (inactive). Further, the inhibition of aggregation in assay [2] is -0.9% (inactive). Besides, the nuclei count amounted to 87.7% in assay [2] and 72.2% in assay [3]. In assay [4], the fluorescence slope was -0.62 (inactive). Further, the NADPH fluorescence slope in assay [5] is 6e-06 (inactive). Besides, in assay [6], the slope was 0.0062 (inactive).

Consider `Cc1oc(-c2ccccc2F)nc1CS(=O)(=O)CC(=O)NCCCN1CCc2ccccc2C1`, for which the cell count in assay [1] was determined as 649. The inhibition was 11% (inactive) in assay [1], 27.9% (inactive) in assay [3], 10.5% (inactive) in assay [7] and 18.8% (inactive) in assay [8]. Moreover, in assay [2], the inhibition of aggregation was 16.1% (inactive). The nuclei count in assay [2] was 68.5%; in assay [3] it was 108%. In addition, the fluorescence slope in assay [4] is -0.508 (inactive). Besides, in assay [5], the NADPH fluorescence slope is -5.3e-07 (inactive). Moreover, the slope in assay [6] is 0.00532 (inactive).

Regarding `CC(=O)c1cccc(-n2nnnc2SCC(=O)N2CCCC2)c1`, the cell count in assay [1] came out at 720. Moreover, the inhibition in assay [1] is -3.5% (inactive); in assay [3], -56% (inactive); in assay [7] it was 4.48% (inactive); in assay [8] it was 14.5% (inactive). Moreover, the inhibition of aggregation in assay [2] is -2.4% (inactive). Moreover, the nuclei count in assay [2] is 119%; in assay [3], 106%. Also, in assay [4], the fluorescence slope is -0.401 (inactive). The NADPH fluorescence slope in assay [5] was -4.2e-05 (inactive). In assay [6], the slope is 0.00357 (inactive).

(Values after PubChem BioAssay.)
